Reference: the supplement of paper PMC6555819

What follows are sequences tested on PPARg:RXRa 270nM:90nM, anti-RXR (NR concentration 270 nM, RXRa partner concentration 90 nM) (assay: PBM binding z-score (relative to random genomic background probes); higher = stronger binding; sequences stand for … in GC…GCGATTGACAGCGTAGAATGAAGG).
Procedure, shortened: (§1)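 The probes on custom Agilent 4×180K protein-binding microarrays were double-stranded, with 34-nt variable regions bearing direct-repeat seeds, single-nucleotide variants, half-site ablations and random human genomic background sequences. Incubation lasted 1 h with ligand-free nuclear receptor dimers in PBS pH 7.4, 2% milk, 0.02% Triton X-100, 1 mM DTT, 0.2 mg/mL BSA and 0.4 mg/ml salmon testes DNA. Antibodies against each partner (one per run) detected bound dimers, and fluorescence scans were regression-normalized. Binding z-scores take the random background probes as reference.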

**Q.** TCTCGGAGGACACGAAGGTCAGAGCCTTCCAGAG was tested. Which PBM binding z-score did it give?
**A.** 1.76

**Q.** With ACAGACAGGTGAGTGAAGGTAACGCAGCTGGACG as the sequence, how does the PBM binding z-score read?
**A.** 0.162

**Q.** Which PBM binding z-score does the source give for AGTCAAAGTTCAGGACGAGGTATCGTAAAGCACG here?
**A.** 4.58

**Q.** With TCTAGTTGGTCACGGCGGTCACACACGACGGGTA as the sequence, how does the PBM binding z-score read?
**A.** 1.99

**Q.** With ACTGACGGGTCAACGAGGTTATAGCACGCGTATA as the sequence, how does the PBM binding z-score read?
**A.** 3.77

**Q.** TCGAGTAGGTTAGGGGCAATCAGAATGGCGTCGA was tested. Which PBM binding z-score did it give?
**A.** 2.73

**Q.** For AGAATGAGGTTAAGATCAGCGAAACAGAATACAT, which PBM binding z-score is on record?
**A.** 2.38

**Q.** How did the PBM binding z-score turn out when TCAGACAAGTGAAGGTAACTCAGGTACGCAGTCG was run?
**A.** 2.26

**Q.** With ACTATTAGTTGACTTAGGGCAACCGCTACGACGC as the sequence, how does the PBM binding z-score read?
**A.** -0.131

**Q.** For ATGTGTAGGTTAAGGGTCATTCAGGTTGGTTCGC, which PBM binding z-score is on record?
**A.** 8.54

**Q.** With CAAACTCGGTCACGAAAGGTCAAAGTCGAATGAC as the sequence, how does the PBM binding z-score read?
**A.** 5.84

**Q.** For ATATATAGGTTACATCCGGGTCATTCAGGCTATG, which PBM binding z-score is on record?
**A.** 5.45

**Q.** With AGAATGAGGTTACCAAAGATCATGGAAACGCTTG as the sequence, how does the PBM binding z-score read?
**A.** 2.95

**Q.** For TTACCAAGCTGAAAGGTCGTTGATGCACGCCTTG, which PBM binding z-score is on record?
**A.** 3.29

**Q.** CTCGAAAGGTCGTGCTCAGCTGAGTATACCAAAC was tested. Which PBM binding z-score did it give?
**A.** 3.89

**Q.** Which PBM binding z-score does the source give for ACCGAAAGGTCGACGAGGTGAGTATACACCGTTT here?
**A.** 3.21

**Q.** For AGCATGAGGTTATTAAGATCAGGGAATTGCGGTC, which PBM binding z-score is on record?
**A.** 1.13

**Q.** Which PBM binding z-score does the source give for AGAACGAGGGCAATGATTTGATAGCACGGGTGGC here?
**A.** 0.787

**Q.** How did the PBM binding z-score turn out when TCATATAGGTAATACAGGTGACAGTCGGCATCTA was run?
**A.** 2.52

**Q.** For CCTAGCAGGCCAATCTGGGCCACTCAAGGCTTGA, which PBM binding z-score is on record?
**A.** -0.364

**Q.** With CCAAACAGGTGAGAAGGTAACTCAGCCTCGATTA as the sequence, how does the PBM binding z-score read?
**A.** 1.22

**Q.** GTTAGTTGGTCAGTAAAAGGTCACACACCGGTCG was tested. Which PBM binding z-score did it give?
**A.** 4.81

**Q.** TCATATAGGTAAATGCTAGGGGAAAGTCCGATCT was tested. Which PBM binding z-score did it give?
**A.** 2.13

**Q.** With CCTTACGGTTCACTCCAGGTTATAGCATCGGAGT as the sequence, how does the PBM binding z-score read?
**A.** 0.77

**Q.** With ACTAGCAGGCCAAGTTTGGGTCTCTCAAACAAAG as the sequence, how does the PBM binding z-score read?
**A.** -0.524

**Q.** How did the PBM binding z-score turn out when TCGACTAGGTTAGTCGGGGCATTCAGCCAACATA was run?
**A.** 1.05

**Q.** How did the PBM binding z-score turn out when ATCTCTAGGTAACGAAGTTCAGTGAATGCCGAAC was run?
**A.** 1.02

**Q.** With CATACAGGGTCAGCCAGGCCAGAGTAGGGACGGC as the sequence, how does the PBM binding z-score read?
**A.** 3.21

**Q.** Which PBM binding z-score does the source give for ATATGAAGGTTAGCTGGGGTCATTCAGACTAGGC here?
**A.** 3.52

**Q.** How did the PBM binding z-score turn out when ATCTCTAGGTAAAGATAGTTCAGCGAATGCAAAT was run?
**A.** 0.42

**Q.** For TATACAGGGTCAAAGCCCAGAGTACGAATGTCGA, which PBM binding z-score is on record?
**A.** 5.96

**Q.** For TCTGCTAAGTCAACGATGGTCAGCTAATCTGCTA, which PBM binding z-score is on record?
**A.** 0.278

**Q.** With ATATGTAGGTTACATCCGGGTTATTCAGGCTATG as the sequence, how does the PBM binding z-score read?
**A.** 4.27

**Q.** How did the PBM binding z-score turn out when CCTATTACTTGACCATAAGGGCAACCGAAGCTCG was run?
**A.** 0.339

**Q.** For CCTATTAGTTGACCATAAGGGCGACCGAAGCTCG, which PBM binding z-score is on record?
**A.** 0.138

**Q.** How did the PBM binding z-score turn out when TCTAGTTGGTCACTGAGGTCACACACGACGGGTA was run?
**A.** 3.98

**Q.** With TCTGCTAGGTCAACGATGGTCAGCTCATCTGCTA as the sequence, how does the PBM binding z-score read?
**A.** 2.89

**Q.** For AGAATGAGGTTATACGCAGATCAGGGAAGAAAGT, which PBM binding z-score is on record?
**A.** 2.01

**Q.** How did the PBM binding z-score turn out when TCTATTAGTTGTTTAGGGCAACCGAAACAGCGGA was run?
**A.** 2.1

**Q.** Which PBM binding z-score does the source give for CCCGACAGGTGAAAGGTAACTCAGTCTGGTACGC here?
**A.** 5.75

These sequences were tested on PPARg:RXRa 30nM:10nM, anti-RXR (NR concentration 30 nM, RXRa partner concentration 10 nM) in the same assay as above.
Procedure, shortened: as §1

**Q.** TCTCGGAGGACACGAAGGTCAGAGCCTTCCAGAG was tested. Which PBM binding z-score did it give?
**A.** 2.02

**Q.** For ACAGACAGGTGAGTGAAGGTAACGCAGCTGGACG, which PBM binding z-score is on record?
**A.** -0.109

**Q.** How did the PBM binding z-score turn out when AGTCAAAGTTCAGGACGAGGTATCGTAAAGCACG was run?
**A.** 1.74

**Q.** Which PBM binding z-score does the source give for TCTAGTTGGTCACGGCGGTCACACACGACGGGTA here?
**A.** 3.11

**Q.** How did the PBM binding z-score turn out when ACTGACGGGTCAACGAGGTTATAGCACGCGTATA was run?
**A.** 0.997

**Q.** How did the PBM binding z-score turn out when TCGAGTAGGTTAGGGGCAATCAGAATGGCGTCGA was run?
**A.** 1.47

**Q.** For AGAATGAGGTTAAGATCAGCGAAACAGAATACAT, which PBM binding z-score is on record?
**A.** 0.794

**Q.** Which PBM binding z-score does the source give for TCAGACAAGTGAAGGTAACTCAGGTACGCAGTCG here?
**A.** 3.99

**Q.** ACTATTAGTTGACTTAGGGCAACCGCTACGACGC was tested. Which PBM binding z-score did it give?
**A.** 0.1

**Q.** For ATGTGTAGGTTAAGGGTCATTCAGGTTGGTTCGC, which PBM binding z-score is on record?
**A.** 9.74

**Q.** For CAAACTCGGTCACGAAAGGTCAAAGTCGAATGAC, which PBM binding z-score is on record?
**A.** 2.68

**Q.** With ATATATAGGTTACATCCGGGTCATTCAGGCTATG as the sequence, how does the PBM binding z-score read?
**A.** 2.59

**Q.** How did the PBM binding z-score turn out when AGAATGAGGTTACCAAAGATCATGGAAACGCTTG was run?
**A.** 1.11

**Q.** TTACCAAGCTGAAAGGTCGTTGATGCACGCCTTG was tested. Which PBM binding z-score did it give?
**A.** 1.06

**Q.** Which PBM binding z-score does the source give for CTCGAAAGGTCGTGCTCAGCTGAGTATACCAAAC here?
**A.** 0.929

**Q.** Which PBM binding z-score does the source give for ACCGAAAGGTCGACGAGGTGAGTATACACCGTTT here?
**A.** 0.781

**Q.** With AGCATGAGGTTATTAAGATCAGGGAATTGCGGTC as the sequence, how does the PBM binding z-score read?
**A.** 0.242

**Q.** Which PBM binding z-score does the source give for AGAACGAGGGCAATGATTTGATAGCACGGGTGGC here?
**A.** 0.29

**Q.** For TCATATAGGTAATACAGGTGACAGTCGGCATCTA, which PBM binding z-score is on record?
**A.** 3.86

**Q.** With CCTAGCAGGCCAATCTGGGCCACTCAAGGCTTGA as the sequence, how does the PBM binding z-score read?
**A.** -1.32

**Q.** CCAAACAGGTGAGAAGGTAACTCAGCCTCGATTA was tested. Which PBM binding z-score did it give?
**A.** 0.297

**Q.** GTTAGTTGGTCAGTAAAAGGTCACACACCGGTCG was tested. Which PBM binding z-score did it give?
**A.** 2.66

**Q.** With TCATATAGGTAAATGCTAGGGGAAAGTCCGATCT as the sequence, how does the PBM binding z-score read?
**A.** 3.88

**Q.** For CCTTACGGTTCACTCCAGGTTATAGCATCGGAGT, which PBM binding z-score is on record?
**A.** 0.224

**Q.** Which PBM binding z-score does the source give for ACTAGCAGGCCAAGTTTGGGTCTCTCAAACAAAG here?
**A.** -1.1

**Q.** How did the PBM binding z-score turn out when TCGACTAGGTTAGTCGGGGCATTCAGCCAACATA was run?
**A.** 1.49

**Q.** For ATCTCTAGGTAACGAAGTTCAGTGAATGCCGAAC, which PBM binding z-score is on record?
**A.** 0.0863

**Q.** With CATACAGGGTCAGCCAGGCCAGAGTAGGGACGGC as the sequence, how does the PBM binding z-score read?
**A.** 0.666

**Q.** With ATATGAAGGTTAGCTGGGGTCATTCAGACTAGGC as the sequence, how does the PBM binding z-score read?
**A.** 1.14

**Q.** For ATCTCTAGGTAAAGATAGTTCAGCGAATGCAAAT, which PBM binding z-score is on record?
**A.** 0.395

**Q.** For TATACAGGGTCAAAGCCCAGAGTACGAATGTCGA, which PBM binding z-score is on record?
**A.** 2.69

**Q.** With TCTGCTAAGTCAACGATGGTCAGCTAATCTGCTA as the sequence, how does the PBM binding z-score read?
**A.** 1.33

**Q.** Which PBM binding z-score does the source give for ATATGTAGGTTACATCCGGGTTATTCAGGCTATG here?
**A.** 2

**Q.** For CCTATTACTTGACCATAAGGGCAACCGAAGCTCG, which PBM binding z-score is on record?
**A.** 0.281

**Q.** How did the PBM binding z-score turn out when CCTATTAGTTGACCATAAGGGCGACCGAAGCTCG was run?
**A.** -0.288

**Q.** How did the PBM binding z-score turn out when TCTAGTTGGTCACTGAGGTCACACACGACGGGTA was run?
**A.** 3.27

**Q.** How did the PBM binding z-score turn out when TCTGCTAGGTCAACGATGGTCAGCTCATCTGCTA was run?
**A.** 1.65

**Q.** With AGAATGAGGTTATACGCAGATCAGGGAAGAAAGT as the sequence, how does the PBM binding z-score read?
**A.** 0.827

**Q.** For TCTATTAGTTGTTTAGGGCAACCGAAACAGCGGA, which PBM binding z-score is on record?
**A.** 3.88

**Q.** With CCCGACAGGTGAAAGGTAACTCAGTCTGGTACGC as the sequence, how does the PBM binding z-score read?
**A.** 3.73
